Reference: PubChem BioAssay (NCATS)
Results filed as inconclusive are left out. Calls of active or inactive are those of the source. The call rests on the fitted dose curve; in most records, active means well fitted curve in the direction sought with a large enough effect; inconclusive means small, poorly fitted or top-dose-only effect, or another doubt; inactive means no such curve, though single readings can be large; an effect the other way counts as inactive or inconclusive.

Tests used:
[1] = Quantitative High-Throughput drug screen in 47 multiple myeloma cell lines against the NCATS MIPE library collection: KMM1_JCRB cell viability assay (AID 1918960); further: nearly all actives have a fitted effect of over 30% in size
Outline: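 Here, 48 h treatment with MIPE 4.0 agents at 37 °C preceded an ATP luminescence read. Plating density was 500 cells per well.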

[2] = Quantitative High-Throughput drug screen in 47 multiple myeloma cell lines against the NCATS MIPE library collection: INA6_PLB cell viability assay (AID 1918965; further: nearly all actives have a fitted effect of over 55% in size)
Outline: (§1)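 Approved and investigational drugs from MIPE 4.0 were added by pin tool to 500 cells per well. After 48 hours at 37C, ATP-based CellTiter-Glo luminescence indicated remaining viability.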

[3] = Quantitative High-Throughput drug screen in 47 multiple myeloma cell lines against the NCATS MIPE library collection: KMS27_JCRB cell viability assay (AID 1918970); details: KMS27 myeloma cells, CellTiter-Glo ATP viability, 48 h; viability (% of DMSO): at 45.8 µM (top of the series); further: nearly all actives have a fitted effect of over 30% in size;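 on viability (% of DMSO): 100% = DMSO-only wells and 0% = media-only wells without cells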
Outline: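 KMS27_JCRB myeloma cells, 500 per well, exposed 48 h at 37 C, 5% CO2 to MIPE 4.0 compounds. Viability from ATP by CellTiter-Glo luminescence, normalized to DMSO (100%) and medium-only (0%) wells.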

[4] = Quantitative High-Throughput drug screen in 47 multiple myeloma cell lines against the NCATS MIPE library collection: KMS12BM_JCRB cell viability assay (AID 1918971); further: nearly all actives have a fitted effect of over 35% in size
Outline: (§2)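 Steps: seed 500 cells per well; pin-transfer MIPE 4.0 library; incubate 48 h at 37C, 5% CO2, humidified; add CellTiter-Glo, 5 min room temperature; read luminescence.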

[5] = Quantitative High-Throughput drug screen in 47 multiple myeloma cell lines against the NCATS MIPE library collection: KMS12PE_JCRB cell viability assay (AID 1918972); further: nearly all actives have a fitted effect of over 30% in size;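 on viability: 100% = DMSO only wells and 0% = wells with media alone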
Outline: as §1

[6] = Quantitative High-Throughput drug screen in 47 multiple myeloma cell lines against the NCATS MIPE library collection: KMS26_JCRB cell viability assay (AID 1918975); further: nearly all actives have a fitted effect of over 45% in size;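 on viability (% of DMSO): 100% = DMSO-treated wells and 0% = wells with media only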
Outline: as §2

[7] = Quantitative High-Throughput drug screen in 47 multiple myeloma cell lines against the NCATS MIPE library collection: MMM1_PLB cell viability assay (AID 1918976); further: nearly all actives have a fitted effect of over 35% in size
Outline: (§3)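 MIPE 4.0 approved/investigational drugs; 500 cells/well; 48 h 37 °C humidified 5% CO2; CTG luminescence readout; DMSO = 100%, media = 0% viability.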

[8] = Quantitative High-Throughput drug screen in 47 multiple myeloma cell lines against the NCATS MIPE library collection: MM1S_ATCC cell viability assay (AID 1918980); further: nearly all actives have a fitted effect of over 45% in size
Outline: as §3

[9] = Quantitative High-Throughput drug screen in 47 multiple myeloma cell lines against the NCATS MIPE library collection: JIM3_ECACC cell viability assay (AID 1918963; further: nearly all actives have a fitted effect of over 35% in size)
Outline: (§4)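 Viability readout: CellTiter-Glo luminescence following 5 min room-temperature incubation with reagent. Prior exposure: 48 h, 37C, humidified 5% CO2, 500 cells per well.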

[10] = Quantitative High-Throughput drug screen in 47 multiple myeloma cell lines against the NCATS MIPE library collection: JJN3_DSMZ cell viability assay (AID 1918966; further: nearly all actives have a fitted effect of over 50% in size)
Outline: (§5)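 Relative luminescence from CellTiter-Glo served as the viability signal, referenced to DMSO-treated (100%) and cell-free medium (0%) controls. Treatment lasted 48 hours at 37C with 500 cells per well.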

[11] = Quantitative High-Throughput drug screen in 47 multiple myeloma cell lines against the NCATS MIPE library collection: H1112_PLB cell viability assay (AID 1918967; further: nearly all actives have a fitted effect of over 30% in size)
Outline: as §5

[12] = Quantitative High-Throughput drug screen in 47 multiple myeloma cell lines against the NCATS MIPE library collection: Karpas417_ECACC cell viability assay (AID 1918961); details: Karpas417 myeloma viability, CellTiter-Glo ATP luminescence, 48 h; viability (% of DMSO): at 45.8 µM (top of the series);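 on viability (% of DMSO): 100% = DMSO only wells and 0% = media only wells without cells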
Outline: as §1

[13] = Quantitative High-Throughput drug screen in 47 multiple myeloma cell lines against the NCATS MIPE library collection: KHM11_PLB cell viability assay (AID 1918962); further: nearly all actives have a fitted effect of over 35% in size
Outline: as §4

[14] = Quantitative High-Throughput drug screen in 47 multiple myeloma cell lines against the NCATS MIPE library collection: JIM1_ECACC cell viability assay (AID 1918964)
Outline: as §5

[15] = Quantitative High-Throughput drug screen in 47 multiple myeloma cell lines against the NCATS MIPE library collection: Karpas25_ECACC cell viability assay (AID 1918968; further: nearly all actives have a fitted effect of over 35% in size)
Outline: as §5

[16] = Quantitative High-Throughput drug screen in 47 multiple myeloma cell lines against the NCATS MIPE library collection: NCIH929_DSMZ cell viability assay (AID 1918978); further: nearly all actives have a fitted effect of over 35% in size
Outline: as §3

[17] = Quantitative High-Throughput drug screen in 47 multiple myeloma cell lines against the NCATS MIPE library collection: OCIMY1_PLB cell viability assay (AID 1918979); further: nearly all actives have a fitted effect of over 35% in size;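 on viability: 100% = DMSO-only wells and 0% = cell-free media-only wells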
Outline: as §3

[18] = Quantitative High-Throughput drug screen in 47 multiple myeloma cell lines against the NCATS MIPE library collection: KMS21BM_JCRB cell viability assay (AID 1918974); details: ATP luminescence, 48 h; viability: at 45.8 µM (top of the series)
Outline: as §5

[19] = Quantitative High-Throughput drug screen in 47 multiple myeloma cell lines against the NCATS MIPE library collection: MOLP8_DSMZ cell viability assay (AID 1918977); further: nearly all actives have a fitted effect of over 45% in size
Outline: as §3

[20] = Quantitative High-Throughput drug screen in 47 multiple myeloma cell lines against the NCATS MIPE library collection: KMS20_JCRB cell viability assay (AID 1918973); further: nearly all actives have a fitted effect of over 45% in size
Outline: as §5
Potency means the concentration at half of the fitted maximal effect.

CC(C)(OCc1nn(Cc2ccccc2)c2ccccc12)C(=O)O
active: Potency [4] 0.418 µM | Potency [6] 6.62 µM | Potency [8] 13.2 µM
inactive: Potency [1] | Potency [2] | Potency [3] | Potency [5] | Potency [7]

Cc1cc2c(cc1C1(c3ccc(C(=O)O)cn3)CC1)C(C)(C)CCC2(C)C
inactive: Potency [1] | Potency [5] | Potency [8]
active: Potency [9] 0.332 µM | Potency [10] 1.05 µM | Potency [11] 0.118 µM | Potency [4] 3.32 µM | Potency [6] 14.8 µM

O=C(Nc1ncc(SCCN2CCCC2)s1)[C@]1(c2ccc(S(=O)(=O)C3CC3)cc2)C[C@@H]1C1CCCCC1
active: Potency [12] 10.5 µM | Potency [13] 16.6 µM | Potency [9] 20.9 µM | Potency [14] 6.62 µM | Potency [2] 16.6 µM | Potency [10] 16.6 µM | Potency [11] 23.5 µM | Potency [15] 18.7 µM | Potency [3] 7.43 µM | Potency [4] 23.5 µM | Potency [5] 5.26 µM | Potency [6] 23.5 µM | Potency [7] 14.8 µM | Potency [16] 20.9 µM | Potency [17] 26.4 µM | Potency [8] 20.9 µM

CO[C@H]1O[C@@H]2O[C@@]3(C)CC[C@@H]4[C@@H](C)CC[C@@H]([C@H]1C)[C@@]24OO3
inactive: Potency [6] | Potency [17] | Potency [8]
active: Potency [1] 1.32 µM | Potency [2] 0.469 µM | Potency [10] 5.9 µM | Potency [11] 7.43 µM | Potency [15] 1.18 µM | Potency [4] 3.32 µM | Potency [7] 3.72 µM | Potency [16] 0.833 µM

CC[C@]1(O)C[C@H]2CN(CCC3=c4ccccc4=N[C]3[C@@](C(=O)OC)(c3cc4c(cc3OC)N(C)[C@H]3[C@@](O)(C(N)=O)[C@H](O)[C@]5(CC)C=CCN6CC[C@]43[C@@H]65)C2)C1
active: Potency [1] 0.105 µM | Potency [10] 0.372 µM | Potency [11] 0.0332 µM | Potency [3] 0.296 µM | Potency [4] 0.0047 µM | Potency [5] 0.132 µM | Potency [18] 0.0935 µM | Potency [6] 0.0662 µM | Potency [7] 0.132 µM | Potency [19] 0.148 µM | Potency [16] 0.166 µM | Potency [17] 0.662 µM | Potency [8] 0.235 µM

CN(CC=CC#CC(C)(C)C)Cc1cccc2ccccc12
inactive: Potency [1] | Potency [14] | Potency [3] | Potency [16] | Potency [8]

CC1=C[C@@H]2[C@@H]([C@@H](O)C[C@@]3(C)[C@H]2C[C@@H](C)[C@]3(O)C(=O)CO)[C@@]2(C)Cc3cnn(-c4ccccc4)c3C=C12
active: Potency [1] 0.0105 µM | Potency [9] 26.4 µM | Potency [10] 23.5 µM | Potency [15] 0.0083 µM | Potency [4] 18.7 µM | Potency [7] 20.9 µM | Potency [17] 23.5 µM | Potency [8] 0.0083 µM
inactive: Potency [3]

CNc1nc(Nc2ccc(C(=O)N3CCOCC3)cc2OC)ncc1Cl
inactive: Potency [1] | Potency [11] | Potency [15] | Potency [5] | Potency [17]
active: Potency [9] 20.9 µM | Potency [4] 14.8 µM | Potency [7] 13.2 µM

Cc1cc(CS(=O)(=O)c2ccccc2)cc(OCc2ccc(CN3CCC[C@H]3CO)cc2)c1
inactive: Potency [16] | Potency [17]
active: Potency [12] 3.72 µM | Potency [9] 20.9 µM | Potency [2] 18.7 µM | Potency [11] 16.6 µM | Potency [15] 16.6 µM | Potency [3] 4.18 µM | Potency [4] 16.6 µM | Potency [5] 16.6 µM | Potency [18] 1.18 µM | Potency [6] 5.26 µM | Potency [7] 13.2 µM | Potency [8] 4.69 µM

CN(C)CCOc1cc(-c2cn[nH]c2)ccc1NC(=O)C1COc2ccccc2O1 (stereo not given)
active: viability (% of DMSO) [12] 64.1% | Potency [9] 18.7 µM | Potency [2] 13.2 µM | Potency [16] 18.7 µM
inactive: Potency [13] | Potency [11] | Potency [19]

N#CC1(c2cccc(C(=O)Nc3cc(Oc4ccc5nc(NC(=O)C6CC6)sc5n4)ccc3F)c2Cl)CC1
active: Potency [12] 0.187 µM | Potency [2] 5.9 µM | Potency [11] 13.2 µM | Potency [4] 13.2 µM | Potency [5] 2.09 µM | Potency [20] 0.469 µM | Potency [16] 6.62 µM | Potency [17] 0.332 µM

O=C(CC12CC3CC(CC(C3)C1)C2)Nc1cccc2nc(NCCNCCO)ccc12
active: Potency [12] 1.48 µM | Potency [13] 5.26 µM | Potency [9] 9.35 µM | Potency [2] 9.35 µM | Potency [10] 9.35 µM | Potency [11] 7.43 µM | Potency [15] 5.9 µM | Potency [3] 18.7 µM | Potency [4] 18.7 µM | Potency [5] 9.35 µM | Potency [20] 6.62 µM | Potency [6] 18.7 µM | Potency [16] 2.35 µM | Potency [8] 8.33 µM

O=C1C(c2c(O)[nH]c3ccccc23)=Nc2ccccc21
inactive: Potency [13] | Potency [9] | Potency [2] | Potency [3] | Potency [17]
active: Potency [10] 6.62 µM | Potency [15] 6.62 µM | Potency [4] 5.9 µM | Potency [6] 2.96 µM | Potency [7] 2.09 µM | Potency [8] 0.118 µM

C[C@H]1[C@H](O)O[C@@H]2O[C@@]3(C)CC[C@@H]4[C@H](C)CC[C@@H]1[C@@]24OO3
active: Potency [12] 2.09 µM | Potency [2] 1.66 µM | Potency [11] 16.6 µM | Potency [15] 1.66 µM | Potency [3] 13.2 µM | Potency [4] 1.66 µM | Potency [20] 14.8 µM | Potency [8] 11.8 µM

CCC(=O)OCC(=O)[C@@]1(OC(=O)CC)[C@@H](C)C[C@@H]2[C@H]3CCC4=CC(=O)C=C[C@]4(C)[C@@]3(F)[C@@H](O)C[C@@]21C
active: Potency [12] 0.0935 µM | Potency [14] 6.62 µM | Potency [15] 0.118 µM | Potency [3] 4.18 µM | Potency [5] 10.5 µM | Potency [18] 2.64 µM
inactive: Potency [13] | Potency [11] | Potency [16] | Potency [17]
